PubChem BioAssay AID651650 (Sanford-Burnham Center for Chemical Genomics, 2012)

Biological target: Neuropilin-1 (Homo sapiens) (UniProt O14786)
Test: NRP-1 b1b2 CendR peptide binding inhibitors, dose response, biochemical, FP and AlphaScreen panel (AID 651650)
Conditions: NRP-1 b1b2 / RPARPAR peptide binding, FP or AlphaScreen; run 1, at 100 µM (top of the series)

Sequence of Neuropilin-1 (Homo sapiens) (O14786 whole entry, looked up): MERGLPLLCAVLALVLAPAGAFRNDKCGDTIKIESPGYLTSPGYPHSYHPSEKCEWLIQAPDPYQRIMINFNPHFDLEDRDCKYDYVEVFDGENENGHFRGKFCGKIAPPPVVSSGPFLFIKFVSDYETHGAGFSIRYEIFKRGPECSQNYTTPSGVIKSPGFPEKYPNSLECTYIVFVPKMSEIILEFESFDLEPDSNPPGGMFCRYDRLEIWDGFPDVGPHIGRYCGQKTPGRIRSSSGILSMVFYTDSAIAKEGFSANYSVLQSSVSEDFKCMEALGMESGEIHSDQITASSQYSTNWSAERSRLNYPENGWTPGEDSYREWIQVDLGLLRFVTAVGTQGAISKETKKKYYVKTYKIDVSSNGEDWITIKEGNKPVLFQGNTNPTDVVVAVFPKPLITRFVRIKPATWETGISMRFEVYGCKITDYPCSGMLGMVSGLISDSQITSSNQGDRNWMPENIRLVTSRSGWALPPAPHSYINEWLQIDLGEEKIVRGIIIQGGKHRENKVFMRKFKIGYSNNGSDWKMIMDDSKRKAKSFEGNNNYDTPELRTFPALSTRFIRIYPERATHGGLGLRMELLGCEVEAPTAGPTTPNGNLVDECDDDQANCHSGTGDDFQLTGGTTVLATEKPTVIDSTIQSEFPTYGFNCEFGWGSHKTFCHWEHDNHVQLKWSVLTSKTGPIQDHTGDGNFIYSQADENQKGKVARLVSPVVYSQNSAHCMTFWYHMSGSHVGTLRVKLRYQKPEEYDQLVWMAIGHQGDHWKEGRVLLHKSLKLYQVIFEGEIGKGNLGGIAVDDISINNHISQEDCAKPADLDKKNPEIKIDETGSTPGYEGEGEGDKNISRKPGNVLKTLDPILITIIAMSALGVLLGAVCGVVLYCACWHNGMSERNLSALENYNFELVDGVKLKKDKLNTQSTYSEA

SMILES	inhibition [%]
c1ccc(OCCCN2CCCC2)cc1	53.9
C[C@@H]1CC=C[C@H]2[C@H]1C(=O)N(Cc1ccccc1)[C@H]2c1ccc(/C=C/c2ccccc2)cc1F	48.3
Cc1nc(SCc2ccc(C(=O)O)cc2)nc2c1CCCC2	41.7
COc1ccc(CCNC(=O)c2c(O)c3cccc4c3n(c2=O)CC4)cc1OC	37.4
Cc1onc(-c2ccccc2)c1C(=O)N1CCCC1	31.9
O=C1CSC(c2cn(-c3ccccc3)nc2-c2cccs2)N1CC1CCCO1 (centres undefined)	73.3
N#CC(C#N)=Cc1cc2ccccc2nc1N1CCCCC1	-3.26
CC(=O)Nc1ccccc1OCC(=O)N(Cc1ccccc1)C(C)C	18.2
COC(=O)c1c(NC(=O)CN(c2ccccc2)S(C)(=O)=O)sc2c1CCCC2	84
COC(=O)c1ccc(Cn2nnc3c(=O)[nH]c(C4CCCN(S(=O)(=O)c5cccc(Cl)c5)C4)nc32)cc1 (centres undefined)	35.3
CCOc1cc(C(=O)NCCN2CCOCC2)cc(OCC)c1OCC	23.9
CCn1ncc(Br)c1C(=O)N(C)C12CC3CC(CC(C3)C1)C2	41.8
CC(=O)Nc1cc(F)c2c(c1F)Cc1cc(F)ccc1-2	64
CCCCCc1c(-c2cccc(Cl)c2)ncn1CCc1ccccc1OC	51.8
CNC(=O)NC(=O)C(C)OC(=O)c1c(C)noc1C (centres undefined)	49.1
O=C1CCC/C=C\C[C@@H](CC(=O)N(CCO)Cc2ccccc2)C(=O)N2CCC[C@H]2CO1	-2.11
O=C(O)c1ccccc1SCC(=O)N1CCCCC1	52.9
CCOc1ccccc1N1CCN(C(=O)c2ccncc2)CC1	-22.8
O=C(CSc1nnc(Cc2ccccc2)n1Cc1ccccc1)NCc1ccco1	8.68
